# Laboratory results: article PMC7862700, “An all-to-all approach to the identification of sequence-specific readers for epigenetic DNA modifications on cytosine”
# Legend:
# Assay in all cases: DAPPL (digital affinity profiling via proximity ligation, sequencing); 10 mM Tris-HCl pH 7.5, 50 mM NaCl, 1 mM DTT, 4% glycerol, room temperature, 30 min; GST-TFs on glutathione beads, 16-mer random dsDNA library, 0.1% formaldehyde crosslink after washing; high values mean tight binding
# FEV = target: T1, FEV (Homo sapiens, UniProt Q99581 1-238); details: protein: recombinant; tags: N-terminal GST; dsDNA, one strand shown
# T1 sequence: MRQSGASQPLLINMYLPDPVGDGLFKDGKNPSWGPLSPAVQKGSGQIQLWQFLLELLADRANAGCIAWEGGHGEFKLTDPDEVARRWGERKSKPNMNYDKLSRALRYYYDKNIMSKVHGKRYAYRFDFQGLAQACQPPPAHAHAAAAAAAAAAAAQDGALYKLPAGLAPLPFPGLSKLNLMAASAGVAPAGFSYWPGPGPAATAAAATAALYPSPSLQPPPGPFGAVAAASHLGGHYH
# Method in brief: (§1)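 Beads coated with glutathione captured GST-fused human transcription factors that had been expressed in yeast, and the factors were then given DNA barcodes and pooled with a tag-only sample. The pools were incubated with 200 nmole of a random double-stranded 16-mer DNA library in Tris/NaCl/DTT/glycerol buffer for 30 min at room temperature, washed, crosslinked with 0.1% formaldehyde and proximity-ligated with BsaI/T4 ligase at 37 °C for 1 h. PCR amplification and Illumina NextSeq500 sequencing came last. Binding signal is each hexamer's read frequency for a factor divided by its frequency for the tag-only sample.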
# ETV5 = ETV5 (Homo sapiens, UniProt P41161 1-510); details: protein: recombinant; tags: N-terminal GST; dsDNA, one strand shown
# Chain of ETV5 (P41161 whole entry): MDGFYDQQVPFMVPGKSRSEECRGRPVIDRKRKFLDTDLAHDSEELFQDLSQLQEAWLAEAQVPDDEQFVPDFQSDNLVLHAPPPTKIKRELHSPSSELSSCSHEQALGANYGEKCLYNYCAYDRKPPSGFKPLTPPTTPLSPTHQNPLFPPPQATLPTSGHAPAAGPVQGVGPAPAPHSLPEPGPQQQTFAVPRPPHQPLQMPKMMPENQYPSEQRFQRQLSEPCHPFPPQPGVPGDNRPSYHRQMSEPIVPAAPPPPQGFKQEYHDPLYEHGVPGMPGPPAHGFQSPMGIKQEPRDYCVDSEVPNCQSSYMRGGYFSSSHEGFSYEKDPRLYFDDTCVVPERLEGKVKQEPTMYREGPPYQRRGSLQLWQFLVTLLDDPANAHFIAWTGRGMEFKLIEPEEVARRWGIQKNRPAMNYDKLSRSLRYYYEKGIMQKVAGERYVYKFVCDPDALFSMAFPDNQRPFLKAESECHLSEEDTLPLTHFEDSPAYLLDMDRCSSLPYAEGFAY
# Method in brief: as §1
# HSF1 = HSF1 (Homo sapiens, UniProt Q00613 1-529); details: protein: recombinant; tags: N-terminal GST; chain copies: 3; dsDNA, one strand shown
# Chain of HSF1 (Q00613 whole entry): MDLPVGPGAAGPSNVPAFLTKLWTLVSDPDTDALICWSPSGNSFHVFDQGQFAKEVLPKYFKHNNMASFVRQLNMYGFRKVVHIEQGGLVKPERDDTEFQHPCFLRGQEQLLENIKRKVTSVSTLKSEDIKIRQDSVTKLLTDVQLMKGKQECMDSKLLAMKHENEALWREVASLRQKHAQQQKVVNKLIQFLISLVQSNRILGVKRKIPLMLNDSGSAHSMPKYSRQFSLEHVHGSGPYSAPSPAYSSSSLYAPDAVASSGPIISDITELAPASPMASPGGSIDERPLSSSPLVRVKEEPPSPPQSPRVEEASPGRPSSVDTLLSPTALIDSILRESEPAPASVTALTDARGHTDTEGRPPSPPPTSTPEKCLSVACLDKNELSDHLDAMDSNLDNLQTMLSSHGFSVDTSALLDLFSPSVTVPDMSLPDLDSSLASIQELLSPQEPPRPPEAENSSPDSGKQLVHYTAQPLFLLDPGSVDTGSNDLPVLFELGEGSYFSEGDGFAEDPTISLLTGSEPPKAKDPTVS
# Method in brief: as §1
# SPIC = target: T2, SPIC (Homo sapiens, UniProt Q8N5J4 1-248); details: protein: recombinant; tags: N-terminal GST; dsDNA, one strand shown
# T2 sequence: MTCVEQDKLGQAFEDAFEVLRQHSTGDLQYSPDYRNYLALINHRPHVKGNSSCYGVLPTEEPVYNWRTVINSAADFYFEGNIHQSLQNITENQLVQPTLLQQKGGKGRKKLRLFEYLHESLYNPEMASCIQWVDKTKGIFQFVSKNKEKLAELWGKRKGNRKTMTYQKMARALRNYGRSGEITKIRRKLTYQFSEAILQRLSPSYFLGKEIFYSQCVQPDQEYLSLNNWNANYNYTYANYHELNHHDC
# Method in brief: as §1
# ELF4 = ELF4 (Homo sapiens, UniProt Q99607 1-663); details: protein: recombinant; tags: N-terminal GST; dsDNA, one strand shown
# Chain of ELF4 (Q99607 whole entry): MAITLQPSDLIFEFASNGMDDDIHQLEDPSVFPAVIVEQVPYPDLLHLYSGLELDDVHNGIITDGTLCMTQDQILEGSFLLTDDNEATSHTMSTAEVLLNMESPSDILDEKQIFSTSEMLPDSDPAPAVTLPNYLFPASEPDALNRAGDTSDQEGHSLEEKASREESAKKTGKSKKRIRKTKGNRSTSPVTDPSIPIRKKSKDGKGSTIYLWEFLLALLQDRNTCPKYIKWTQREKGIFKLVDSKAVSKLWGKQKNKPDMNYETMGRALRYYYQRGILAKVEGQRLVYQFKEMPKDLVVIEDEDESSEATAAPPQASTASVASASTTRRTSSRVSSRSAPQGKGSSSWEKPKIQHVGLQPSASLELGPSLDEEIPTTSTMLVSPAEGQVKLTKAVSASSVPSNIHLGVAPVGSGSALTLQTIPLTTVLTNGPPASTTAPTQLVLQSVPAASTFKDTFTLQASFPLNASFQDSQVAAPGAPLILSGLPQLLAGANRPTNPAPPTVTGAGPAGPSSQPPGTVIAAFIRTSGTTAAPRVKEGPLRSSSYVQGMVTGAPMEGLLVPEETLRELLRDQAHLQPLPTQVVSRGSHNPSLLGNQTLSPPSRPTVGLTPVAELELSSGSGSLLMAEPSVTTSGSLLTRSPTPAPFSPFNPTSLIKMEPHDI
# Method in brief: as §1
# ELK4 = target: T3, ELK4 (Homo sapiens, UniProt P28324-2 1-405); details: protein: recombinant; tags: N-terminal GST; dsDNA, one strand shown
# T3 sequence: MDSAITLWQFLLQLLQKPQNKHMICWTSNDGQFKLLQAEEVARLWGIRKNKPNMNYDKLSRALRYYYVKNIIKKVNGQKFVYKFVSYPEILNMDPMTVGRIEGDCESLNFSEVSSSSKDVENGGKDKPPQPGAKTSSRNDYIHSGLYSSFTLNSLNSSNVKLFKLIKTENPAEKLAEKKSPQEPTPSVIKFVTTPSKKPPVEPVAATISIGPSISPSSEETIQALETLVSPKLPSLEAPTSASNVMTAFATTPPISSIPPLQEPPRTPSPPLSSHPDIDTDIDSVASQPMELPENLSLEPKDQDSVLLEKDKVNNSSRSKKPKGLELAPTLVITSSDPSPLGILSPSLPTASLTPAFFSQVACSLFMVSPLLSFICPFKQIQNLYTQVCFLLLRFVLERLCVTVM
# Method in brief: as §1
# ETV2 = target: T4, ETV2 (Homo sapiens, UniProt O00321 1-342); details: protein: recombinant; tags: N-terminal GST; dsDNA, one strand shown
# T4 sequence: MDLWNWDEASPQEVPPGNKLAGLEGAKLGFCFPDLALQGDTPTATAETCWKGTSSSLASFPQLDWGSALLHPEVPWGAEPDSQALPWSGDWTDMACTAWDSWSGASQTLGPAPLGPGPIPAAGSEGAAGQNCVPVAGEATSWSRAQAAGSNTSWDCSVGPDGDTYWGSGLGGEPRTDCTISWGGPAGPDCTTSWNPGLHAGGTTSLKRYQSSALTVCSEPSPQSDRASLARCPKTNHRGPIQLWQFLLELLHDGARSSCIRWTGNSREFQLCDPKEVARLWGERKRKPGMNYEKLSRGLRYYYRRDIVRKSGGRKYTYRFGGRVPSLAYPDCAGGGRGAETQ
# Method in brief: as §1
# ELF3 = target: T5, ELF3 (Homo sapiens, UniProt P78545 1-371); details: protein: recombinant; tags: N-terminal GST; dsDNA, one strand shown
# T5 sequence: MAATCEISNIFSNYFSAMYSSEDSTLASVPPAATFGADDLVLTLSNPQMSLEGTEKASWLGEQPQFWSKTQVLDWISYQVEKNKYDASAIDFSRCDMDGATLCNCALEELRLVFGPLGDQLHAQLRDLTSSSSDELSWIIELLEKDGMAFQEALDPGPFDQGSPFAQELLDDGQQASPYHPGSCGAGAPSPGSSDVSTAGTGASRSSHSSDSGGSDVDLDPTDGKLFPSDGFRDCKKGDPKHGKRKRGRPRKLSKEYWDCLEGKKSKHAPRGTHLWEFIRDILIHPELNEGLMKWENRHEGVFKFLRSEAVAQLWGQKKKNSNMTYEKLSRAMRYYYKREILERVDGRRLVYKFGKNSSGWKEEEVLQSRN
# Method in brief: as §1
# CRX = CRX (Homo sapiens, UniProt O43186 1-299); details: protein: recombinant; tags: N-terminal GST; dsDNA, one strand shown
# Chain of CRX (O43186 whole entry): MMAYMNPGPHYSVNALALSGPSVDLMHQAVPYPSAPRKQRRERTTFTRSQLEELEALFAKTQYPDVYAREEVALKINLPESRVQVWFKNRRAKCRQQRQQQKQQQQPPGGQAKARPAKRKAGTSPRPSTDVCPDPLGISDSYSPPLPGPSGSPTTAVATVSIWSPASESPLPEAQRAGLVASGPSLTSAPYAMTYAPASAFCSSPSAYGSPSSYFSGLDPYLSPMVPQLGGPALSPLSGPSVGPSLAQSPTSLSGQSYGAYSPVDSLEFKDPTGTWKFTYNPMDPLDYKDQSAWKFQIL
# Method in brief: as §1
# ETV1 = ETV1 (Homo sapiens, UniProt P50549 1-477); details: protein: recombinant; tags: N-terminal GST; dsDNA, one strand shown
# Chain of ETV1 (P50549 whole entry): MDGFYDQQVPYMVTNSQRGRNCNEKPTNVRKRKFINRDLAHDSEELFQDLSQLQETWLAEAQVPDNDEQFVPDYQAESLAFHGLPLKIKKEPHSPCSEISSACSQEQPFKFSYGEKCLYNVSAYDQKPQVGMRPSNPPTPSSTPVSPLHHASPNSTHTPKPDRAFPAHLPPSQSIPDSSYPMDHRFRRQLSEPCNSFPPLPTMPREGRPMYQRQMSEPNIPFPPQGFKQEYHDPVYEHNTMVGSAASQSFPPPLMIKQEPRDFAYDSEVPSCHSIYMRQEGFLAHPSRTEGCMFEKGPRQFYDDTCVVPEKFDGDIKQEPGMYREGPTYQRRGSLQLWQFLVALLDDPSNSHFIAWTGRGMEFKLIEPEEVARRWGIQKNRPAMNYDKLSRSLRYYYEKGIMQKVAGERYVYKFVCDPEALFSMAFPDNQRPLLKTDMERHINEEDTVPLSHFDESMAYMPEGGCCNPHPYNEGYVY
# Method in brief: as §1
# ERF = target: T6, ERF (Homo sapiens, UniProt P50548 1-548); details: protein: recombinant; tags: N-terminal GST; dsDNA, one strand shown
# T6 sequence: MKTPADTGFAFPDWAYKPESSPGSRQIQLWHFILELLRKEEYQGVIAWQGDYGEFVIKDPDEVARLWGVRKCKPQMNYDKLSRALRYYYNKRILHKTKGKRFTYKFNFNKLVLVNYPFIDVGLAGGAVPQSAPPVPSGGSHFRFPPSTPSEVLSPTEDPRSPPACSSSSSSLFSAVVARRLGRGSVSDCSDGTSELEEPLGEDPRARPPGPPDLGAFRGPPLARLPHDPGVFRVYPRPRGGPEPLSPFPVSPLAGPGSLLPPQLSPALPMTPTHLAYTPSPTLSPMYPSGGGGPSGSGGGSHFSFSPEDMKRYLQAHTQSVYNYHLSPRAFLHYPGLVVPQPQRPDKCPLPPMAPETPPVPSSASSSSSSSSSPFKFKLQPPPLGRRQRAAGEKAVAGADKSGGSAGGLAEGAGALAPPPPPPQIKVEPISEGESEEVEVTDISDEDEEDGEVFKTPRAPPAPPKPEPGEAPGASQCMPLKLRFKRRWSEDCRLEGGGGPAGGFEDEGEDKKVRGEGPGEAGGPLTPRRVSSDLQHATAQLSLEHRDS
# Method in brief: as §1
# ETV3L = target: T7, ETV3L (Homo sapiens, UniProt Q6ZN32 1-361); details: protein: recombinant; tags: N-terminal GST; dsDNA, one strand shown
# T7 sequence: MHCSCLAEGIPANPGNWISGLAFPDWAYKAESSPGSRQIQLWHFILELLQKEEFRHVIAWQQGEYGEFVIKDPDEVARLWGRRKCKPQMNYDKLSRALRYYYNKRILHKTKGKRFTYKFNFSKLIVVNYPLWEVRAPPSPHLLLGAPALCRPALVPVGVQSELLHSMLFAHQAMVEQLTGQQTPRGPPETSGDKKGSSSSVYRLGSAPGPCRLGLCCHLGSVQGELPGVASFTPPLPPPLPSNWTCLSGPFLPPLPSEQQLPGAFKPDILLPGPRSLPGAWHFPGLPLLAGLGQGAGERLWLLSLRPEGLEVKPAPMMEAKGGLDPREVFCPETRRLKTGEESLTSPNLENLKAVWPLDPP
# Method in brief: as §1
# ETS2 = target: T8, ETS2 (Homo sapiens, UniProt P15036 1-469); details: protein: recombinant; tags: N-terminal GST; dsDNA, one strand shown
# T8 sequence: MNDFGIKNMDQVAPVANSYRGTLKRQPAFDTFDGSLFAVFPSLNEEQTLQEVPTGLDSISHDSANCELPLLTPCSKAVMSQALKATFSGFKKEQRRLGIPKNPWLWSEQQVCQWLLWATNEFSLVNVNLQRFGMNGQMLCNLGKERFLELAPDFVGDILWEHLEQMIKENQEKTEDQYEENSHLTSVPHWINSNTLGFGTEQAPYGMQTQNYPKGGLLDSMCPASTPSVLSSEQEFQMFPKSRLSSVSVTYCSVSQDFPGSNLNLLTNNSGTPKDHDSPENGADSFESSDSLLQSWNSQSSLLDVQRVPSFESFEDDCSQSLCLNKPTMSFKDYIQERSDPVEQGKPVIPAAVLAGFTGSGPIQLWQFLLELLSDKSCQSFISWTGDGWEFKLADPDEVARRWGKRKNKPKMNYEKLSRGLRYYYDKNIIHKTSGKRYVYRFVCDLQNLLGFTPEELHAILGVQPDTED
# Method in brief: as §1
# SPDEF = target: T9, SPDEF (Homo sapiens, UniProt O95238 1-335); details: protein: recombinant; tags: N-terminal GST; dsDNA, one strand shown
# T9 sequence: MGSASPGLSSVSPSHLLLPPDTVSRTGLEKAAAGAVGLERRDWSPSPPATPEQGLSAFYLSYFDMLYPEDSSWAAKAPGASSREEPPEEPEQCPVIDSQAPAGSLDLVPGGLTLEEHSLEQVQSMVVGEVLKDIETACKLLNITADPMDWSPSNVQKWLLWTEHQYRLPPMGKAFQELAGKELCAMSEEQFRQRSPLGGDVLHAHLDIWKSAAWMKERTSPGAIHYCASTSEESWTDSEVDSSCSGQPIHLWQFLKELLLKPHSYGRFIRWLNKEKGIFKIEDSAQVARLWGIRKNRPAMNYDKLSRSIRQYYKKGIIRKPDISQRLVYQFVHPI
# Method in brief: as §1
# ETV7 = target: T10, ETV7 (Homo sapiens, UniProt Q9Y603 1-341); details: protein: recombinant; tags: N-terminal GST; dsDNA, one strand shown
# T10 sequence: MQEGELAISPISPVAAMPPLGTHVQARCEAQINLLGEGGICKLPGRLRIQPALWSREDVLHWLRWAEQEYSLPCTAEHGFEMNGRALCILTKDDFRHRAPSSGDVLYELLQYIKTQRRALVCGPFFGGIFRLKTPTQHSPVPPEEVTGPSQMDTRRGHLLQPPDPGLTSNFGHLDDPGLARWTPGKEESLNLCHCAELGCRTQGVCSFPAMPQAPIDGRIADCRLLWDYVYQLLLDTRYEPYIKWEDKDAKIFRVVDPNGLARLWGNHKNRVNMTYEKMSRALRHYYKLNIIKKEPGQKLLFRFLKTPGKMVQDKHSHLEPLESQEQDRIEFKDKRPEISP
# Method in brief: as §1
# ELF5 = target: T11, ELF5 (Homo sapiens, UniProt Q9UKW6-2 1-255); details: protein: recombinant; tags: N-terminal GST; dsDNA, one strand shown
# T11 sequence: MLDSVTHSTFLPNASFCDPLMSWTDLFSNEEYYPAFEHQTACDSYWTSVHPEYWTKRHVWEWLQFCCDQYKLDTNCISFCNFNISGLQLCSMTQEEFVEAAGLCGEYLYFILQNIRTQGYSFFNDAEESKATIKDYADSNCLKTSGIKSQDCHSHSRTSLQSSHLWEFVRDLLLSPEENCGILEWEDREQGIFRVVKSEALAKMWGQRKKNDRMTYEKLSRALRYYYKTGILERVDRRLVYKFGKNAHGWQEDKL
# Method in brief: as §1
# ETV3 = target: T12, ETV3 (Homo sapiens, UniProt P41162-2 1-143); details: protein: recombinant; tags: N-terminal GST; dsDNA, one strand shown
# T12 sequence: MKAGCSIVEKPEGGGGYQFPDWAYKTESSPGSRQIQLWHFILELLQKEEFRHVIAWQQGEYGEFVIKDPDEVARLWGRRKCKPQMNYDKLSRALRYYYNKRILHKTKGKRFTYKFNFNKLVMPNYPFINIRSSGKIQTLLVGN
# Method in brief: as §1
# ETV6 = ETV6 (Homo sapiens, UniProt P41212 1-452); details: protein: recombinant; tags: N-terminal GST; dsDNA, one strand shown
# Chain of ETV6 (P41212 whole entry): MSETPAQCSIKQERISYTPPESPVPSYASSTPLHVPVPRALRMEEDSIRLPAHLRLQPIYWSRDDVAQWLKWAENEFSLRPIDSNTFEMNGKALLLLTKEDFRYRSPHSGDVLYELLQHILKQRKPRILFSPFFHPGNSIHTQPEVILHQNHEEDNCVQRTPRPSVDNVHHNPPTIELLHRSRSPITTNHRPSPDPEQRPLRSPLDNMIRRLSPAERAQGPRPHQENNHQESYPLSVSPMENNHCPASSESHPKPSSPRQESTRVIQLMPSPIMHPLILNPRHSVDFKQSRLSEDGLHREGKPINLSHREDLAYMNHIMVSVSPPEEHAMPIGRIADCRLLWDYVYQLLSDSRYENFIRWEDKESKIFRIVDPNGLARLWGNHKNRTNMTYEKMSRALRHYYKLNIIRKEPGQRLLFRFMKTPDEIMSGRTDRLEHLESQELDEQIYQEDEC
# Method in brief: as §1
sequence,measurement,setting,value
AATAGC,binding signal,FEV,"1.18 fold enrichment (6-mer frequency, TF over GST control)"
same,binding signal,ETV5,"1.19 fold enrichment (6-mer frequency, TF over GST control)"
same,binding signal,HSF1,"1.07 fold enrichment (6-mer frequency, TF over GST control)"
same,binding signal,SPIC,"1.01 fold enrichment (6-mer frequency, TF over GST control)"
same,binding signal,ELF4,"1.15 fold enrichment (6-mer frequency, TF over GST control)"
same,binding signal,ELK4,"1.19 fold enrichment (6-mer frequency, TF over GST control)"
same,binding signal,ETV2,"1.17 fold enrichment (6-mer frequency, TF over GST control)"
same,binding signal,ELF3,"1.23 fold enrichment (6-mer frequency, TF over GST control)"
same,binding signal,CRX,"1.15 fold enrichment (6-mer frequency, TF over GST control)"
same,binding signal,ETV1,"1.13 fold enrichment (6-mer frequency, TF over GST control)"
same,binding signal,ERF,"1.25 fold enrichment (6-mer frequency, TF over GST control)"
same,binding signal,ETV3L,"1.03 fold enrichment (6-mer frequency, TF over GST control)"
same,binding signal,ETS2,"1.15 fold enrichment (6-mer frequency, TF over GST control)"
same,binding signal,SPDEF,"1.1 fold enrichment (6-mer frequency, TF over GST control)"
same,binding signal,ETV7,"1.19 fold enrichment (6-mer frequency, TF over GST control)"
same,binding signal,ELF5,"1.16 fold enrichment (6-mer frequency, TF over GST control)"
same,binding signal,ETV3,"1.23 fold enrichment (6-mer frequency, TF over GST control)"
same,binding signal,ETV6,"1.1 fold enrichment (6-mer frequency, TF over GST control)"
